The results in this text go back to a collection of fitness landscapes (doi:10.1126/science.1257360).

B1: PhoQ; a variant is named by its letters at X, in order, P23837 (parent)
chain: MKKLLRLFFPLSLRVRFLLATAAVVLVLSLAYGMVALIGYSVSFDKTTFRLLRGESNLFYTLAKWENNKLHVELPENIDKQSPTMTLIYDENGQLLWAQRDVPWLMKMIQPDWLKSNGFHEIEADVNDTSLLLSGDHSIQQQLQEVREDDDDAEMTHSVAVNVYPATSRMPKLTIVVVDTIPVELKSSYMVWSWFIYVLSANLLLVIPLLWVAAWWSLRPIEALAKEVRELEEHNRELLNPATTRELTSLVRNLNRLLKSERERYDKYRTTLTDLTHSLKTPLXXLQXXLRSLRSEKMSVSDAEPVMLEQISRISQQIGYYLHRASMRGGTLLSRELHPVAPLLDNLTSALNKVYQRKGVNISLDISPEISFVGEQNDFVEVMGNVLDNACKYCLEFVEISARQTDEHLYIVVEDDGPGIPLSKREVIFDRGQRVDTLRPGQGVGLAVAREITEQYEGKIVAGESMLGGARMEVIFGRQHSAPKDE

In all, about 140,000 sequences were measured (“enrichment ratio after two sorts for PhoP signalling”: median about 0, highest 2% from about 11 on). The list comes from a sample in which the highest values are over-represented; it also holds similar and randomly drawn sequences.

The test covers variants of B1. The test can be described thus: enrichment ratio after two sorts for PhoP signalling (ratio (wild type AVST 3.29)); higher = more functional. Conditions: with PhoP (E. coli).
As to TANR, the enrichment ratio is ≤ 0.25. With ASYY, the enrichment ratio was ≤ 0.25. For ASAI the value was 13.2.

For the variant ASRY, the enrichment ratio was ≤ 0.25.

On to KSAA, for which the enrichment ratio was ≤ 0.25. As for ASAG, the enrichment ratio worked out at 7.21. Consider ASAS, for which the enrichment ratio was 15.3. Consider ASAD, for which the enrichment ratio was ≤ 0.25.

Regarding ASAA, the enrichment ratio is 13.4. In the case of ASAT, the enrichment ratio is 10.1. As for IFDK, the enrichment ratio is ≤ 0.25. For WHPD the value was ≤ 0.25; for CLCS, ≤ 0.25. As for RQQL, the enrichment ratio is ≤ 0.25. For HTYY, the enrichment ratio was ≤ 0.25. With NGYY, the enrichment ratio was ≤ 0.25. Turning to MEYY, the enrichment ratio was found to be 18.8. In the case of RGYY, the enrichment ratio was ≤ 0.25. For MKYY the value was ≤ 0.25. With STYY, the enrichment ratio is ≤ 0.25.

In the case of MTYY, the enrichment ratio worked out at 0.96.

As for QEYY, the enrichment ratio was 17.4. MEAY: the enrichment ratio stood at 13. In the case of QIYY, the enrichment ratio is ≤ 0.25.

For MEYI, the enrichment ratio stood at 11.

Turning to MKAY, the enrichment ratio is ≤ 0.25. With TGYY, the enrichment ratio was 22.5. In the case of NFDN, the enrichment ratio was ≤ 0.25.

In the case of RTPI, the enrichment ratio is ≤ 0.25. The same measure for RQSW: ≤ 0.25. For IMCF the value was ≤ 0.25; for EDGY, ≤ 0.25. For SVAE the value was 13.4. As to KFAE, the enrichment ratio was ≤ 0.25.

As to SVGR, the enrichment ratio stood at 1.46. The same measure for SVSQ: 13.4; for SVHF: ≤ 0.25. The same measure for SVSR: 6.38; for SVHQ: ≤ 0.25. In the case of SVMR, the enrichment ratio amounted to 12.6. For the variant SVSF, the enrichment ratio was determined as 12.6. As to SVAV, the enrichment ratio came to 7.92. For SVTR the value was 8.52.

Consider SVHP, for which the enrichment ratio was ≤ 0.25. Take WQKA: the enrichment ratio was ≤ 0.25. For ARFL the value was ≤ 0.25; for KVIR, ≤ 0.25. On to ADCI, for which the enrichment ratio was ≤ 0.25. For PPMF the value was ≤ 0.25; for RIFK, 1.58; for NEIH, ≤ 0.25. With TNDC, the enrichment ratio was ≤ 0.25. On to MKCG, for which the enrichment ratio was ≤ 0.25. Take SVTI: the enrichment ratio worked out at 12. Take SVVA: the enrichment ratio came out at 1.32. The same measure for SVTK: 11.9; for SVPA: ≤ 0.25. The same measure for SVLY: 0.677; for SVPM: 7.47. For SVTM, the enrichment ratio was found to be 14.7. Turning to SVHG, the enrichment ratio is ≤ 0.25. As for SVWM, the enrichment ratio is ≤ 0.25. Regarding SVTS, the enrichment ratio turned out to be 7.51.

As for SVVG, the enrichment ratio is 6.29. The same measure for SVTG: 13.5; for GRAK: ≤ 0.25.

As to PILY, the enrichment ratio is ≤ 0.25. In the case of EHER, the enrichment ratio was ≤ 0.25.

For QSNR, the enrichment ratio is ≤ 0.25. Take PYGV: the enrichment ratio is ≤ 0.25.

As to SGYP, the enrichment ratio is ≤ 0.25. For IIGH the value was ≤ 0.25; for RDSD, ≤ 0.25; for KFSG, ≤ 0.25. SVWR: the enrichment ratio is ≤ 0.25.

On to KFAH, for which the enrichment ratio was ≤ 0.25. The same measure for SVSG: 13.4. For SVTC the value was 3.84; for SVAH, 12.7. For NVCC the value was ≤ 0.25; for SVCC, 16.1; for SDSG, 0.62. In the case of SVMG, the enrichment ratio was found to be 5.71. For the variant SVMH, the enrichment ratio amounted to 22.9.

As to NVAH, the enrichment ratio was ≤ 0.25. For RVAP the value was ≤ 0.25; for WQNE, ≤ 0.25; for LLNR, ≤ 0.25.

Regarding TAVV, the enrichment ratio amounted to 1.05. The same measure for ARNK: ≤ 0.25; for QMLS: ≤ 0.25; for PVNG: ≤ 0.25. The same measure for SVCG: 13.3. In the case of SVSK, the enrichment ratio came out at 12.7. Turning to SVCI, the enrichment ratio was 10.4. The same measure for SVCS: 8.61; for SVSH: 10.5; for SVPI: 5.93.

On to SVWI, for which the enrichment ratio is ≤ 0.25. As to SVNG, the enrichment ratio is 12.5.

Consider LCNG, for which the enrichment ratio is ≤ 0.25. For SVNH the value was 3.33; for SVTH, 11.9; for KLIS, ≤ 0.25.

For the variant NRHS, the enrichment ratio was ≤ 0.25. GGDF: the enrichment ratio is ≤ 0.25. As for FHQD, the enrichment ratio was ≤ 0.25. For the variant IWVM, the enrichment ratio was ≤ 0.25. Take HEVP: the enrichment ratio is ≤ 0.25.

As for SVMQ, the enrichment ratio stood at 15.2. The same measure for SVCF: 4.45; for SVMS: 8.47.

On to SVCH, for which the enrichment ratio was 12.5.

For SRSF, the enrichment ratio was ≤ 0.25. The same measure for SVMV: 9.33; for KFCH: ≤ 0.25. For SLSF, the enrichment ratio was 11.7.

Take SQSF: the enrichment ratio came to 7.01.

Turning to MQII, the enrichment ratio is ≤ 0.25. RDEG: the enrichment ratio is ≤ 0.25. The same measure for FSHY: ≤ 0.25; for TALR: 3.62. For HPIF, the enrichment ratio is ≤ 0.25. On to TEVH, for which the enrichment ratio came out at 16.3.

On to TSCK, for which the enrichment ratio was determined as 3.25. For KSCS, the enrichment ratio is ≤ 0.25. Take TSVH: the enrichment ratio stood at 11.7. For WIVH the value was ≤ 0.25; for KSVH, ≤ 0.25.

Consider AIVH, for which the enrichment ratio was 15.

As for MEVH, the enrichment ratio was 1.05. As to QEVH, the enrichment ratio was ≤ 0.25. As for AHVH, the enrichment ratio was ≤ 0.25. Turning to TSCS, the enrichment ratio stood at 14.7.

LCVH: the enrichment ratio is ≤ 0.25. Consider VGWK, for which the enrichment ratio is ≤ 0.25. Take ATFQ: the enrichment ratio was found to be 2.02. FKND: the enrichment ratio was ≤ 0.25.

AFSM: the enrichment ratio was 0.932.

Consider RMFW, for which the enrichment ratio is ≤ 0.25. For KSCI the value was ≤ 0.25; for YRCV, ≤ 0.25.

In the case of KSCV, the enrichment ratio was ≤ 0.25. For TSCV the value was 17.3; for KYVH, ≤ 0.25.

In the case of FSCV, the enrichment ratio was 9.84. For TSCE the value was 8.23; for STVH, 8.82; for YSCI, 2.62. For YSCV the value was 15.6; for TSCI, 14.8.

Consider SSVH, for which the enrichment ratio was 14.4. For TRVP, the enrichment ratio is ≤ 0.25. The same measure for GWST: ≤ 0.25.
